From PubChem
Rows were chosen to be rich in hits. Some 4.2% of all compounds tested hit in one or more screens of this group.
BJeLR lethal – kills HRASV12-expressing BJeLR cells; BJeLR (HRASV12) viability, CellTiter-Glo ATP luminescence, 48 h; inhibition, % (concentration not given with the values); 300,000 compounds, 0.17% hits; in the data active means inhibition above about 50%
RecA intein inh – inhibitors of M. tuberculosis RecA intein splicing; P9WHJ3; cell-free RecA intein splicing, fluorescence; inhibition, % (no concentration beside the values); 290,000 compounds, 0.75% hits; in the data active means inhibition above about 30%
Target sequence (P9WHJ3 whole entry, looked up): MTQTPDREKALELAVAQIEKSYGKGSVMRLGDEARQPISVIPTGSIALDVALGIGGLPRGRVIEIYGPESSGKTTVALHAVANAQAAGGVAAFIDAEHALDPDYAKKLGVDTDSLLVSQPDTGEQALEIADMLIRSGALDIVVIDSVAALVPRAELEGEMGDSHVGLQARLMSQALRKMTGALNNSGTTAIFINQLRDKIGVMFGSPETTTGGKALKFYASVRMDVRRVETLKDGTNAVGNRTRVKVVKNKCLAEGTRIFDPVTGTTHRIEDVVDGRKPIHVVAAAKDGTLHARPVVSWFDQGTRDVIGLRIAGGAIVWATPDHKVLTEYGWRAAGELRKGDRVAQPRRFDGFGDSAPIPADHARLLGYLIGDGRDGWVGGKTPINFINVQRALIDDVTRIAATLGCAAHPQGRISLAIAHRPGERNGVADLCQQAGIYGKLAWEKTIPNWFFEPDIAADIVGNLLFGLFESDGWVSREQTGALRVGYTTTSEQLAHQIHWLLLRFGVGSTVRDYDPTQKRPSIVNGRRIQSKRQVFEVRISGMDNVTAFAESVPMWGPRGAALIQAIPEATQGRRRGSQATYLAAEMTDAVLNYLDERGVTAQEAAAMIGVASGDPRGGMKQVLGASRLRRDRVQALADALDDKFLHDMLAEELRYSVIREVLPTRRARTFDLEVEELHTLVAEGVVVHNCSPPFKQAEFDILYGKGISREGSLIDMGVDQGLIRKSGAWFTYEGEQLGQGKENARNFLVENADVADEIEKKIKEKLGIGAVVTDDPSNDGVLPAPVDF
FBA Mtb inh – inhibitors of M. tuberculosis fructose-bisphosphate aldolase. inhibition, % at 1 µM. AID 588726. purified M. tuberculosis FBA, fluorescence read-out. 360,000 compounds, 2.3% hits; in the data active means inhibition above about 27%
PrPC surface inh – cell surface PrPC inhibition, primary TR-FRET screen; TR-FRET read-out; P04156; inhibition, % at 13.8 µM; 370,000 compounds, 0.43% hits; in the data active means inhibition above about 24%
GDH-TPI inh – inhibits GDH-TPI coupling enzymes, artifact for Mtb FBA screen. 360,000 compounds, 1.2% hits. inhibition, % at 4.8 µM. GDH-TPI coupled enzyme counterscreen, NADH absorbance. AID 588335; in the data active means inhibition above about 30%
Numbers stand for hits; n = inactive; x = no result shown; + = active, no number.

SMILES | BJeLR lethal | RecA intein inh | FBA Mtb inh | PrPC surface inh | GDH-TPI inh
Cc1ccc(S(=O)(=O)N(CCc2ccccc2)CC(=O)N2CCOCC2)cc1 | x | x | x | n | x
CCN1C(=O)CC(N2CCN(c3ccc(C(=O)c4ccccc4)cc3)CC2)C1=O (centres undefined) | n | n | n | n | n
Cc1ccc(C)c(NC(=O)/C(C#N)=C/c2ccc[nH]2)c1 | n | n | n | n | 31
CC(=O)O[C@]1(C(C)=O)CC[C@H]2[C@@H]3C[C@H](C)C4=CC(=O)CC[C@]4(C)[C@H]3CC[C@@]21C | n | n | n | n | n
CCCOc1ccc(C(=O)Nc2ccc(S(=O)(=O)Nc3onc(C)c3C)cc2)cc1 | n | n | n | n | n
CCOC(=O)[C@]12CCCCC/C=C\1N(CCc1ccc(Cl)cc1)C(=O)[C@H]2CC(=O)NCCCOC | x | x | x | n | x
CCC[C@H]1[C@@H](O)CC[C@@]23CCCN2C(=O)CCC[C@@H]13 | x | x | x | n | x
CC1CCCCC1NC(=O)NC(=O)CCl (centres undefined) | n | 34 | n | n | n
N#Cc1cccc(OC(=O)C2CCN(C(=O)c3ccc(F)cc3)CC2)c1 | x | x | n | n | n
N#CC(C#N)=Cc1c[nH]c(=O)c(C#N)c1Nc1ccccc1 | n | n | + | n | n
CCCC/C=C1/[C@@H](CC)N(Cc2ccc(OC)cc2OC)C2=N[C@H](c3ccccc3)CC(=O)N21 | x | x | x | n | x
OC1c2cc(Br)ccc2N=C2CCCCCN21 (centres undefined) | x | x | n | n | n
COc1ccc(C2CC(c3cccc(F)c3)=NN2c2ccc(S(N)(=O)=O)cc2)cc1 (centres undefined) | x | x | + | n | n
O=C(Nc1ccc(F)cc1)OCc1cn(Cc2cc(F)ccc2F)nn1 | x | x | x | n | x
CCOc1ccc2c(c1)c(N=NC(N)=S)c(O)n2C | n | n | n | n | 31
CCOC(=O)c1sc(=S)[nH]c1C | x | x | n | n | 31
Cc1c(C)c2ccc(OCC(=O)N3CCC(C(=O)O)(c4ccccc4)CC3)cc2oc1=O | n | x | 140 | n | n
c1ccc(-c2cc(-c3ccccc3)[n+](-c3ccccc3)c(-c3ccccc3)c2)cc1 | n | n | n | n | n
Cc1ccccc1N=C/C=C1\N(C)c2ccccc2C1(C)C | n | n | n | n | 35
c1cn2c(-c3ccoc3)cncc2n1 | x | x | n | n | n
C[C@H]1C2CC(OC(=O)Nc3cccc(F)c3)C(C2)[C@H]2CCCCN21 (some centres undefined) | x | x | x | n | x
CC(=NOC(=O)C1CCCCC1)c1nccs1 | x | x | n | n | 51
O=C(/C=C/c1ccccc1)Nc1nc(-c2ccncc2)cs1 | n | x | n | n | 38
O=C(Nc1cccnc1)c1cc2c(ccc3ccccc32)o1 | n | n | n | x | 32
O=C(C1CCC1)n1ccc2ccc(-c3ccc4ccn(Cc5ccccc5)c4c3)cc21 | x | x | x | n | x
SMILES | BJeLR lethal | RecA intein inh | FBA Mtb inh | PrPC surface inh | GDH-TPI inh
CC(C)c1cc(C(C)C)c(S(=O)(=O)N2CCC(c3cn4ccccc4n3)CC2)c(C(C)C)c1 | x | x | x | n | x
CCCN(CCC)C1=CC(=[N+]2CCCC2)CC(C)(C)C1 | n | n | n | n | 46
CC(=O)Oc1ccc2c3c(c(=O)oc2c1)CCCC3 | n | n | 195 | n | n
COc1cc(/C=N/NC(=O)C(Cc2c[nH]c3ccccc23)NC(=O)OCc2ccccc2)cc([N+](=O)[O-])c1O (centres undefined) | n | n | n | n | 36
COC(=O)c1cc(S(=O)(=O)N2CCN(C(C)=O)CC2)cn1C | x | x | x | n | x
COc1ccc(S[C@]2(C(=O)N3CCOCC3)CC(=O)N(c3ccc(OC)cc3)[C@@H]2c2ccc(OC)cc2)cc1 | x | x | x | n | x
COc1ccc(C(=O)/C=C/C(=O)N(CC(=O)NC2CCCCC2)Cc2ccccc2)c(O)c1 | n | n | n | n | n
CC(C)C[C@H](NC(C)(C)C(=O)NC1CCCCC1)C(=O)NCC(c1ccccc1)c1ccccc1 | x | x | x | n | x
COc1ccccc1/C=N/NC(=O)c1nnn(-c2nonc2N)c1-c1cccs1 | n | n | n | x | 43
COc1ccc(-c2[nH]c(-c3ccccc3)nc2SCC(=O)NC2CCCC2)cc1 | n | n | n | n | n
S=C1NCCN1c1ccc(Cl)cc1 | x | x | x | n | x
CC(=O)N(Cc1cc(=O)[nH]c2ccccc12)c1ccccc1 | n | n | n | n | n
NC(=S)N/N=C/c1ccc(-c2cccc([N+](=O)[O-])c2)o1 | n | n | n | n | 50
COc1ccc(CNCC#Cc2cccnc2)c(OC)c1 | x | x | x | n | x
O=C(O)c1cnc2[nH]c3ccccc3n2c1=O | n | n | 176 | n | 36
CCCOC(=O)c1c(NC(=O)C2C3C=CC(C3)C2C(=O)O)sc2c1CCC(C)C2 (centres undefined) | n | n | n | n | n
CC(=O)Oc1cc(OC(C)=O)c2c(C)cc(=O)oc2c1 | n | n | + | n | n
Cc1ccc(-n2nc(C)c(C(=O)O)n2)c(C)c1 | n | n | n | n | n
O=C(O)CC/C(=C\c1ccc(N2CCOCC2)c([N+](=O)[O-])c1)c1nc2ccccc2s1 | n | n | n | n | n
N#Cc1ccc(Cn2ccc3ccc(-c4ccc5ccn(C(=O)C6CCC6)c5c4)cc32)cc1 | x | x | x | n | x
O=C1CC(C(=O)O)S/C(=N\N=C\c2ccc(Br)cc2)N1 (centres undefined) | n | n | n | n | 66
Cc1ccn2c(C(=O)N/N=C\c3ccc4c(c3)OCO4)c(C)nc2c1 | n | n | n | n | 46
O=C(NCCCN1CCOCC1)C(=O)NCc1ccccc1 | n | n | n | n | n
O=C(O)c1ccc(/C=N/NC(=O)c2cc3ccccc3cc2O)cc1 | x | x | n | n | 41
CCOc1ccc(-n2c(-c3ccccc3)c[n+]3c2CCCCC3)cc1 | n | n | n | n | n
SMILES | BJeLR lethal | RecA intein inh | FBA Mtb inh | PrPC surface inh | GDH-TPI inh
COc1cc2nc(N3CCN(C(=O)C4CCCO4)CC3)nc(N)c2cc1OC (centres undefined) | n | n | 112 | n | n
C=CCN(Cc1ccc2c(c1)OCO2)C(C#CC1CC1)C(C)C (centres undefined) | x | x | x | n | x
O=C(N/N=C/c1ccc2c(c1)OCO2)c1ccc2ccccc2n1 | n | n | n | n | 32
COc1cc(/C=N/NC(=O)c2c(C)nc3ccc(Cl)cn23)cc(OC)c1OC | n | n | n | n | 36
CN(C)c1ccc(/C=N\NC(=O)c2csnn2)cc1 | n | n | n | n | 42
O=C(N/N=C/c1ccc[nH]1)c1ccccc1[N+](=O)[O-] | n | n | n | n | n
CN(C)c1ccc2cc(S(=O)(=O)O)cc(O)c2c1 | x | x | 169 | n | n
CCCCN(C)C(=O)C1CCN(S(=O)(=O)c2ccc3[nH]c(=O)oc3c2)CC1 | x | x | x | n | x
COc1ccc(-c2nc(C#N)c(NCCN(C)C)o2)cc1 | n | n | 123 | n | n
